Gli-Sufu block: antagonists of Gli-Sufu signaling; inhibition, % at 5 µM; 340,000 compounds, 0.74% hits; Sufu-KO-LIGHT fibroblasts, Gli luciferase reporter luminescence; AID 588413;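 active means inhibition above about 55%, limit read from the data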;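 further: 0% = DMSO-treated cells and 100% = wells with medium but no cells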
Beta apoptosis: blocks beta cell apoptosis. INS-1E cytokine-induced death, ATP luminescence, 48 h; percent of positive-control rescue, neutral wells zero. protection from apoptosis, % (no concentration beside the values). 300,000 compounds, 0.8% hits. AID 435005;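 active means Every replicate reaches about 75%, or at least half do and their mean reaches it too, limit read from the data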;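 further: 0% = cytokine-treated negative control wells and 100% = positive control rescue; higher means more ATP so stronger rescue from cytokine killing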
Jurkat NFkB inh: lowers PMA/ionomycin-induced NF-kB signal in Jurkat cells | PMA/ionomycin-induced NF-kB luciferase reporter, luminescence | inhibition, % at 4 µM | 330,000 compounds, 0.53% hits; in the data active means inhibition above about 50%
Mdm2-MdmX inh: disrupts the human Mdm2-MdmX interaction | O15151+Q00987 | SaOS-2 split-luciferase Mdm2/MdmX complementation, luminescence | inhibition, % at 8 µM | 330,000 compounds, 3% hits;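 active means inhibition of at least 50% at 8 µM in the primary screen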
Target sequence (O15151 whole entry, looked up): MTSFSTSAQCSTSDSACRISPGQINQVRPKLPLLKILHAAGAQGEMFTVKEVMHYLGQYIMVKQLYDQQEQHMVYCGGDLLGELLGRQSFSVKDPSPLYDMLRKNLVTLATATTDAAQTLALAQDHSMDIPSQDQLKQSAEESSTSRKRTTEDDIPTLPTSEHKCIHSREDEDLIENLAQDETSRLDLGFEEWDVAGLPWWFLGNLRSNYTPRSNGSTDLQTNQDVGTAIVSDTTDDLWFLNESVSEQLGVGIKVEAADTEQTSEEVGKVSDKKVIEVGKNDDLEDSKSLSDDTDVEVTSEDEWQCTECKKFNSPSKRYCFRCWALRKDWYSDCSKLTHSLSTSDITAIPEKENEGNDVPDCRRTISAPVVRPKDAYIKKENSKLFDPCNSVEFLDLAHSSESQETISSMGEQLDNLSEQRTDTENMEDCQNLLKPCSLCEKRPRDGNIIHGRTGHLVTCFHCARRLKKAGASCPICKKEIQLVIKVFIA
Target sequence (Q00987 whole entry, looked up): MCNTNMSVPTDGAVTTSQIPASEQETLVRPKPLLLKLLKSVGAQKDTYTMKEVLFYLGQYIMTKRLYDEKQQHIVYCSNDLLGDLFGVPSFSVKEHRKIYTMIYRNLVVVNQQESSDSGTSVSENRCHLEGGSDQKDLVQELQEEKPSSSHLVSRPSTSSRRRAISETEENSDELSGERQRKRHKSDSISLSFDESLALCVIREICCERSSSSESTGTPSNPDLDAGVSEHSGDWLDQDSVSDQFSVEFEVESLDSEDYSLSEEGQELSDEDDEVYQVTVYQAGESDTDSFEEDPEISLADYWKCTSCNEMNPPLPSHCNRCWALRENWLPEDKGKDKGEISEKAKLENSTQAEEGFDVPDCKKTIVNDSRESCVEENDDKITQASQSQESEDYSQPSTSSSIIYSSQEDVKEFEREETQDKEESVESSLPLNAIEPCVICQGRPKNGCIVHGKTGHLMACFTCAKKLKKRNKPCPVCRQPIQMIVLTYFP
697 NFkB inh: inhibitors of the PMA/ionomycin-induced NF-kB reporter in 697 B cells; 697 B-cell NF-kB luciferase reporter, 16 h; inhibition, % at 4 µM; 330,000 compounds, 0.33% hits; in the data active means inhibition above about 35%
697 NFkB conf: inhibitors of the PMA/ionomycin-induced NF-kB reporter in 697 B cells, retest. shares compounds with 697 NFkB inh. 2,000 compounds, 35% hits. inhibition, % at 4 µM. 697 B-cell NF-kB luciferase, 16 h. AID 449746; in the data active means inhibition mostly above about 28%, no sharp cut-off; inactive means mostly below about 22%
Mdm2 MdmX conf: human Mdm2/MdmX binding inhibition, confirmed | shares compounds with Mdm2-MdmX inh | 10,000 compounds, 55% hits | luminescent assay | inhibition, % at 8 µM; in the data active means inhibition above about 40%
FLuc counter: counter-screen for Mdm2/MdmX inhibitors: full-length luciferase; shares compounds with Mdm2-MdmX inh; SaOS-2 full-length luciferase counterscreen, luminescence; inhibition, % at 8 µM; 6,200 compounds, 77% hits; AID 504607;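 active means mean inhibition at 8 µM reaching about 37%, which flags the compound as non-specific, limit read from the data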;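 further: p53-null SaOS-2 cells with luciferase driven by a doxycycline-inducible promoter; compound on cells about two nights before reading with doxycycline added after day one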
The depositor's hits bear a star; i = inactive; x = no result shown. A selection: hits, their analogues and other compounds. The true share with any hit is near 4%.

SMILES	Gli-Sufu block	Beta apoptosis	Jurkat NFkB inh	Mdm2-MdmX inh	697 NFkB inh	697 NFkB conf	Mdm2 MdmX conf	FLuc counter
CCC/C(O)=C1\C(=O)CC(c2ccccc2)CC1=NCCc1c(C)[nH]c2ccccc12 (configuration not stated)	9	40	1	36	14	x	x	x
Cc1ccccc1-c1cc(C(=O)Nc2sc(C(=O)OC(C)C)c(C)c2C#N)c2ccccc2n1	25	52	16	72*	37*	43*	95*	24
CCN1CCN(C(=O)CSc2cc(=O)n(CC)c3ccccc23)CC1	30	-2	-4	52*	39*	54*	41*	76*
Cc1nnc2ccc(-c3cccc(NS(=O)(=O)c4ccccc4[N+](=O)[O-])c3)nn12	14	13	-9	56*	40*	28	55*	82*
CCOC(=O)c1ccccc1NC(=O)CSC(C)C(=O)Nc1cc(C)on1 (configuration not stated)	1	0	4	3	10	x	x	x
O=C(Nc1ccc2ccccc2c1)C(c1ccccc1)C1CCCC1 (configuration not stated)	14	29	-9	57*	-258	-220	59*	78*
Cc1cc(C(=O)NC2CCCc3c2cnn3-c2cccc(C)c2C)no1 (configuration not stated)	34	x	-53	93*	i	i	94*	24
Cc1nn(-c2cccc(Cl)c2)c(Cl)c1/C=N/NC(=O)c1cccs1	-39	15	-36	78*	-314	-24	54*	48*
COCCNC(=O)c1ccc(Cl)c(S(=O)(=O)Nc2cccc(C)c2C)c1	-7	-2	-1	11	2	x	x	x
COC(=O)[C@@H]1CC[C@H](C)[C@@H](c2ccc(C)cc2)N1C(=O)c1ccc(/C=N/O[C@@H](C)c2cn([C@H](CO)Cc3ccccc3)nn2)cc1	x	4	28	88*	52*	26	66*	51*
Cc1cc(OCC(=O)N2CCC(C(=O)O)CC2)c2c(C)c(C)c(=O)oc2c1	-2	3	8	-2	19	x	x	x
Cc1cc(C(=O)N/N=C/c2cccs2)n[nH]1	-39	-7	-41	-20	-41	x	x	x
COc1ccc(/C=C2/SC(=S)N(CCCC(=O)Nc3ccc(O)cc3)C2=O)cc1	57*	-13	-16	88*	71*	79*	90*	56*
CC1Cc2ccccc2N1S(=O)(=O)c1cccc(C(=O)N2CCN(c3ncccn3)CC2)c1 (configuration not stated)	9	1	-40	90*	i	i	89*	55*
CCN(CC)S(=O)(=O)c1cccc(C(=O)N/N=C/c2ccc(O)c(O)c2O)c1	1	-2	x	x	x	x	x	x
CCc1cccc(NC(=O)CN(C)S(=O)(=O)c2cccc3cccnc23)c1	-2	-2	6	-18	19	x	x	x
COc1ccc(OCc2cccc(C(=O)Nc3cc(C)on3)c2)cc1	-136	6	11	50	91*	77*	37	x
Cc1cc(C)c2c(N)c(C(=O)Nc3ncc(C)s3)sc2n1	67*	14	16	79*	-278	-70	81*	55*
COc1cc2oc3ccccc3c(=O)c2cc1OC	-32	11	-22	29	4	x	x	x
CSc1nnc2c3ccccc3n(CCc3ccccc3)c2n1	7	7	-75	82*	i	i	90*	42*
CCN(CC)S(=O)(=O)c1ccc(N2CCOCC2)c(NC(=O)c2[nH]c(C)c(C(C)=O)c2C)c1	32	0	-2	83*	48*	46*	41*	68*
O=[N+]([O-])c1ccc(Sc2ccccn2)nc1	3	-3	2	-13	9	x	x	x
COc1cc(/C=N/NC(=O)c2sc3nc(C)cc(C)c3c2N)ccc1O	-22	25	7	73*	43*	18	52*	64*
CCn1c(=S)[nH]c2cc(S(=O)(=O)N3CCCCC3)ccc21	32	-39	3	82*	36*	30*	49*	84*
O=C(CCCc1ccccc1)c1ccc2c(c1)OCCO2	40	-5	42	90*	-270	-210	88*	57*
SMILES	Gli-Sufu block	Beta apoptosis	Jurkat NFkB inh	Mdm2-MdmX inh	697 NFkB inh	697 NFkB conf	Mdm2 MdmX conf	FLuc counter
NC(=O)CC(NC(=O)Cc1ccc(Br)cc1)c1ccc(N2CCN(c3ccccc3)CC2)c([N+](=O)[O-])c1 (configuration not stated)	-26	-3	17	43	-2	x	x	x
Cc1ccc(C(=O)O/N=C(\N)c2ccccc2)c(Cl)c1	3	x	-50	80*	-343	-354	58*	120*
O=Cc1cccn1-c1ccc(O)cc1	1	0	25	15	11	x	x	x
Cc1cc(NC(=O)COC(=O)c2c(Cl)cccc2Cl)no1	1	-4	-69	88*	-376	-360	59*	54*
Cc1cc(C)n(C(=O)c2cccc([N+](=O)[O-])c2C)n1	-4	-5	-1	6	-9	x	x	x
COc1ccc(CCn2c(N3CCN(C)CC3)nc3c2c(=O)[nH]c(=O)n3C)cc1	2	-3	6	21	4	x	x	x
COc1ccc(OCc2cccc(C(=O)Nn3cc([N+](=O)[O-])cn3)c2)cc1	-176	9	-11	79*	93*	83*	71*	4
O=C(CNC(=O)C1COc2ccccc2O1)N/N=C\c1cccc(O)c1 (configuration not stated)	-6	-1	14	10	21	x	x	x
CCN(Cc1ccccc1)C(=O)Cn1c(=O)n(-c2ccc(OC)cc2OC)c(=O)c2c(C)c(C)sc21	13	5	-6	-34	13	x	x	x
CCCCNC(=S)NCc1ccc2[nH]c3c(c2c1)CCCC3	1	-4	9	-4	2	x	x	x
O=C(CN1C(=O)c2ccccc2S1(=O)=O)c1ccccc1Cl	x	x	23	58*	54*	37*	55*	82*
Cc1ccc(Cc2cnc(NC(=O)c3cccs3)s2)cc1	-116	5	-124	-203	-299	-259	x	x
CC(NS(=O)(=O)c1ccc(Cl)cc1)C(=O)OCC(=O)Nc1ccc(N(C)C)cc1 (configuration not stated)	-1	x	14	5	11	x	x	x
Cc1cccc(OCCCC(=O)Nc2ccc(S(=O)(=O)Nc3nccs3)cc2)c1C	2	-4	24	10	8	x	x	x
CCOC(=O)c1ccc(NC(=O)c2c(C)[nH]c(C(=O)OCC)c2C)cc1	-3	13	2	6	15	x	x	x
